What was measured:
[1] = biological target: High affinity nerve growth factor receptor (Homo sapiens) (UniProt P04629); conditions: at 1 µM;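 further: each value is the mean percent inhibition of TRKA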
[2] = biological target: BDNF/NT-3 growth factors receptor (Homo sapiens) (UniProt Q16620); conditions: at 0.1 µM
[3] = biological target: BDNF/NT-3 growth factors receptor (Homo sapiens) (UniProt Q16620); conditions: at 1 µM
[4] = biological target: NT-3 growth factor receptor (Homo sapiens) (UniProt Q16288); conditions: at 0.1 µM
[5] = biological target: NT-3 growth factor receptor (Homo sapiens) (UniProt Q16288); conditions: at 1 µM
[6] = biological target: T1, Tyrosine-protein kinase TXK (Homo sapiens) (UniProt P42681); conditions: at 0.1 µM
T1 sequence (whole entry): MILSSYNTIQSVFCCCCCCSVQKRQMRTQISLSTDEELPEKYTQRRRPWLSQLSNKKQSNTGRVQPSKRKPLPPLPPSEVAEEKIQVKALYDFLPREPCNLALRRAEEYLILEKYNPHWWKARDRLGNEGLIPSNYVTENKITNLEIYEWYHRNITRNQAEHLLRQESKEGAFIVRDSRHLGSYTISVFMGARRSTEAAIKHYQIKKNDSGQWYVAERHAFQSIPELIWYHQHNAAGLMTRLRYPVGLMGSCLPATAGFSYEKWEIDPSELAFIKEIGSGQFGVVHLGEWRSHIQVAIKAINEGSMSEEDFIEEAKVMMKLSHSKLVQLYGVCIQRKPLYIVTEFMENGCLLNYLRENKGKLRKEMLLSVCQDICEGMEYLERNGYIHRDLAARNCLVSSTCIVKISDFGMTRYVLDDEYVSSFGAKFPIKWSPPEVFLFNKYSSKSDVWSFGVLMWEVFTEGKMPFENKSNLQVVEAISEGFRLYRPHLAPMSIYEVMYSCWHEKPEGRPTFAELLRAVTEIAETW

[7] = biological target: T1, Tyrosine-protein kinase TXK (Homo sapiens); conditions: at 1 µM
[8] = biological target: Non-receptor tyrosine-protein kinase TYK2 (Homo sapiens) (UniProt P29597); conditions: at 0.1 µM;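 further: each value is a mean of the inhibition readings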
[9] = biological target: T2, Dual specificity protein kinase TTK (Homo sapiens) (UniProt P33981); conditions: at 1 µM;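 further: reported figures are mean TTK inhibition at 1 µM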
T2 sequence (whole entry): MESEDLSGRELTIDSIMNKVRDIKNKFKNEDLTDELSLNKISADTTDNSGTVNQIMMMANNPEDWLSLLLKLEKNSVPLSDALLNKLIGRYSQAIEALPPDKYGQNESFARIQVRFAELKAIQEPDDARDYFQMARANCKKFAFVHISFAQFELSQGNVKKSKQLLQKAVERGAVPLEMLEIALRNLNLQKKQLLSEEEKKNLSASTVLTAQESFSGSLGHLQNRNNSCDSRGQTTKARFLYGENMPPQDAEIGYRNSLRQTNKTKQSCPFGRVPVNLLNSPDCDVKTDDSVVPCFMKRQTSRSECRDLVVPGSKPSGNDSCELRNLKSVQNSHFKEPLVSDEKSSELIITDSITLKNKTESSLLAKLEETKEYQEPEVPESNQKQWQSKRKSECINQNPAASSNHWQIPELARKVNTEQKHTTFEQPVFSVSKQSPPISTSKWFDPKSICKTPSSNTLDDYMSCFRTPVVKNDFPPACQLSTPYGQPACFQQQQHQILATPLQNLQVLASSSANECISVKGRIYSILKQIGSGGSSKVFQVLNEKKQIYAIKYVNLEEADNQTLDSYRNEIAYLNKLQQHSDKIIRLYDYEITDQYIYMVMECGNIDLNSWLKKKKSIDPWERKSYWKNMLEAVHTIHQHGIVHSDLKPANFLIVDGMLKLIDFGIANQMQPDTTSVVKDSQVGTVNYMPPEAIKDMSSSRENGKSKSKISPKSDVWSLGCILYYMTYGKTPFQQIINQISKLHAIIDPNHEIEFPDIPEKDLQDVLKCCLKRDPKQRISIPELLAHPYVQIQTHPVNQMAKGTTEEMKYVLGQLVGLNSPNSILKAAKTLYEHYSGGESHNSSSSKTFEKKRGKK

[10] = biological target: T3, Aurora kinase A (Homo sapiens) (UniProt O14965); conditions: at 0.1 µM
T3 sequence (whole entry): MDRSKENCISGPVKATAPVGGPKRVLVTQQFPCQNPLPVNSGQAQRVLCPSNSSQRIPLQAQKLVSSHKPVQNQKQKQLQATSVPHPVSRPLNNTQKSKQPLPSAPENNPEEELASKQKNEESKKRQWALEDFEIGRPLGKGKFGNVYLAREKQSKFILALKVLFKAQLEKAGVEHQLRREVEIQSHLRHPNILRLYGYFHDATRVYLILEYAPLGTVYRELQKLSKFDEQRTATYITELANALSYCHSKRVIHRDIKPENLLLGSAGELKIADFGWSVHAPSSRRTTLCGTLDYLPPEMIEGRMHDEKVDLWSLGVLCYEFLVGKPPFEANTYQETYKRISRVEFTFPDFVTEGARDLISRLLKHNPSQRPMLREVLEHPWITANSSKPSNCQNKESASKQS

[11] = biological target: T3, Aurora kinase A (Homo sapiens); conditions: at 1 µM
[12] = biological target: Aurora kinase B (Homo sapiens) (UniProt Q96GD4); conditions: at 0.1 µM
[13] = biological target: Aurora kinase B (Homo sapiens) (UniProt Q96GD4); conditions: at 1 µM
[14] = biological target: T4, Aurora kinase C (Homo sapiens) (UniProt Q9UQB9); conditions: at 0.1 µM
T4 sequence (whole entry): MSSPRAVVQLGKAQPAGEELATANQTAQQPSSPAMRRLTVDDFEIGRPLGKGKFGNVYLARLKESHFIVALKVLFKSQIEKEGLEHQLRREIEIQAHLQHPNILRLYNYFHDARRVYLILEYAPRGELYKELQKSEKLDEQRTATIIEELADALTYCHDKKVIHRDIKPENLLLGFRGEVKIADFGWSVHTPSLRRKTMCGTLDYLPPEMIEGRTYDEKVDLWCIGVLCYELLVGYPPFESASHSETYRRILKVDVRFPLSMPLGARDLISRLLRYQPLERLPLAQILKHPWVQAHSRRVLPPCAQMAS

[15] = biological target: T4, Aurora kinase C (Homo sapiens); conditions: at 1 µM
[16] = biological target: Serine/threonine-protein kinase 10 (Homo sapiens) (UniProt O94804); conditions: at 0.1 µM
[17] = biological target: Serine/threonine-protein kinase 10 (Homo sapiens) (UniProt O94804); conditions: at 1 µM
[18] = biological target: T5, Mitogen-activated protein kinase kinase kinase kinase 2 (Homo sapiens) (UniProt Q12851); conditions: at 0.1 µM
T5 sequence (whole entry): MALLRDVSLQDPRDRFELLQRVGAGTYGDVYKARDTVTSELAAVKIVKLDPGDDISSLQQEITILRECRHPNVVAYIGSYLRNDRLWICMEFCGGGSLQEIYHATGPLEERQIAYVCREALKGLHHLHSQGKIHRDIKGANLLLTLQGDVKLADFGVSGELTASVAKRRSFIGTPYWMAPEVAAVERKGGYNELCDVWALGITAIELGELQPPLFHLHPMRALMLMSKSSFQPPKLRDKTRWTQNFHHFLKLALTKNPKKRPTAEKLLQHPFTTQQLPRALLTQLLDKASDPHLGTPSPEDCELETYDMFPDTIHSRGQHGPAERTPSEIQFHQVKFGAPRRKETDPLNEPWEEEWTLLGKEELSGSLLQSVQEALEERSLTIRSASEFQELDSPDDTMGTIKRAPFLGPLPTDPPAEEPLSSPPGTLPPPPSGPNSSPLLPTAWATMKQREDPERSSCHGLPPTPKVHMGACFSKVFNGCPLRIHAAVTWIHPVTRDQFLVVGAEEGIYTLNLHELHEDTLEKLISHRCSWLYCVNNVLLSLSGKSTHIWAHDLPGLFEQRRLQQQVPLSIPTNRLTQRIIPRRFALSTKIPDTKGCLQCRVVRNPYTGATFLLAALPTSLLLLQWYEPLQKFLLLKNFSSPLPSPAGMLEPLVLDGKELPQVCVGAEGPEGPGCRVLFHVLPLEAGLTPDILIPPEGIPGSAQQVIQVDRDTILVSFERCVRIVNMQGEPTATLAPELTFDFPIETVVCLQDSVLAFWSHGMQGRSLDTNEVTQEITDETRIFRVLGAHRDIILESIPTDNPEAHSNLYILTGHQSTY

[19] = biological target: T5, Mitogen-activated protein kinase kinase kinase kinase 2 (Homo sapiens); conditions: at 1 µM
[20] = biological target: Mitogen-activated protein kinase kinase kinase kinase 4 (Homo sapiens) (UniProt O95819); conditions: at 0.1 µM
Sequence of Mitogen-activated protein kinase kinase kinase kinase 4 (Homo sapiens) (O95819 2-1239 limits assumed): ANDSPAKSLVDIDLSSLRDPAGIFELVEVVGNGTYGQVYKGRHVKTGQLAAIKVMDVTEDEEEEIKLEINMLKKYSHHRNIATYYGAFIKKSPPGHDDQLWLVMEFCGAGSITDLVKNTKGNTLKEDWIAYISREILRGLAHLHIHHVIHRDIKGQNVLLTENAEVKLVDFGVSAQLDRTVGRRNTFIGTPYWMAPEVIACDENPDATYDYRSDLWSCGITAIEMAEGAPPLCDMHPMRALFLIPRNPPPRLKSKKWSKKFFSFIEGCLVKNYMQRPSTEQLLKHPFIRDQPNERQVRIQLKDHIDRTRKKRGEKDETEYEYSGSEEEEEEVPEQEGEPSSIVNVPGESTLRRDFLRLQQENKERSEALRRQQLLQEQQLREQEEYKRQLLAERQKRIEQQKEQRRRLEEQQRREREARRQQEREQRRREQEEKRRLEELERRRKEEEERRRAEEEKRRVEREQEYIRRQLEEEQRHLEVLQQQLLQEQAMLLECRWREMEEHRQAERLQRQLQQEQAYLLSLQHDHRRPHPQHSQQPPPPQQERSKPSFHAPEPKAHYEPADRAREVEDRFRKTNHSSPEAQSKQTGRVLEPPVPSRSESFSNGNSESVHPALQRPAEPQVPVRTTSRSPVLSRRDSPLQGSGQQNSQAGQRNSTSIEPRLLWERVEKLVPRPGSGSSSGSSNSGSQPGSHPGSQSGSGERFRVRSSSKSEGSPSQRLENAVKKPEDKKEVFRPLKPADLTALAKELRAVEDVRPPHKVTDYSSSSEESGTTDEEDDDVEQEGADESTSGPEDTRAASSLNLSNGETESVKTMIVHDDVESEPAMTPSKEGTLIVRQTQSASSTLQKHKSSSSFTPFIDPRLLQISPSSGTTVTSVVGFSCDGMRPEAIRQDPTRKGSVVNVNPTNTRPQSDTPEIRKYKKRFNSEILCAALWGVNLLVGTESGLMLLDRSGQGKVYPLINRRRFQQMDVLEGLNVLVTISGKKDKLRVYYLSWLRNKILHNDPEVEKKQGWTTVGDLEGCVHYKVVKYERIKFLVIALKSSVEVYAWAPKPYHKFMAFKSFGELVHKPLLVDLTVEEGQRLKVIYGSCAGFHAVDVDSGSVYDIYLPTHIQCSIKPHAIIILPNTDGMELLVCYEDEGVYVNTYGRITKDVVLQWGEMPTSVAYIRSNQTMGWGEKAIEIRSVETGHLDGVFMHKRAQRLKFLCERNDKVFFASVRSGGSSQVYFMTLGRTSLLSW

Sequence of Serine/threonine-protein kinase 10 (Homo sapiens) (O94804 whole entry, looked up): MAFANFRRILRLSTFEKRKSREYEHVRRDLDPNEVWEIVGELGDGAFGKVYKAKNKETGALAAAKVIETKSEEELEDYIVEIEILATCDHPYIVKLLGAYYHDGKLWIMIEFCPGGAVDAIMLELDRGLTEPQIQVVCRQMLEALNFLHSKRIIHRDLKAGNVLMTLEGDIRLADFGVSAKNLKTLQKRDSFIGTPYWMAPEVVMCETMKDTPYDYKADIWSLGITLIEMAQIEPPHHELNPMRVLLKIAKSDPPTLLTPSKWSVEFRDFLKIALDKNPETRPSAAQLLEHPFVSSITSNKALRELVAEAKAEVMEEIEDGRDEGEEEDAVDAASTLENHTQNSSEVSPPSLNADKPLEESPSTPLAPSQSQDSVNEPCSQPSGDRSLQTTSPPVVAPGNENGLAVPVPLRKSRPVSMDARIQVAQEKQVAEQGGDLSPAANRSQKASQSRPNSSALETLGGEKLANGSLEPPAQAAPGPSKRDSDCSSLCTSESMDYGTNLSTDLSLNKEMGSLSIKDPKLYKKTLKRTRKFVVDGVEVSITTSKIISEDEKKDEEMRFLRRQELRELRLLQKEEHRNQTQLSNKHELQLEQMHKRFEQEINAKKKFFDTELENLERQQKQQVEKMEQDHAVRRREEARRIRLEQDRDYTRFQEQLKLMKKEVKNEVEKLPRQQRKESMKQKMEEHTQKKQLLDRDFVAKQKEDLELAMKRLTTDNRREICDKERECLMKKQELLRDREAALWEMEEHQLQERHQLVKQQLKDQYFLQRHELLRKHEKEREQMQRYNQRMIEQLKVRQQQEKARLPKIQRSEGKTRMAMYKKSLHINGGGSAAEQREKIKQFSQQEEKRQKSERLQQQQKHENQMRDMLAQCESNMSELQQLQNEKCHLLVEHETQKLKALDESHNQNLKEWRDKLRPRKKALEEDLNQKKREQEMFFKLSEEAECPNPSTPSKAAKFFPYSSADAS
Sequence of Non-receptor tyrosine-protein kinase TYK2 (Homo sapiens) (P29597 whole entry): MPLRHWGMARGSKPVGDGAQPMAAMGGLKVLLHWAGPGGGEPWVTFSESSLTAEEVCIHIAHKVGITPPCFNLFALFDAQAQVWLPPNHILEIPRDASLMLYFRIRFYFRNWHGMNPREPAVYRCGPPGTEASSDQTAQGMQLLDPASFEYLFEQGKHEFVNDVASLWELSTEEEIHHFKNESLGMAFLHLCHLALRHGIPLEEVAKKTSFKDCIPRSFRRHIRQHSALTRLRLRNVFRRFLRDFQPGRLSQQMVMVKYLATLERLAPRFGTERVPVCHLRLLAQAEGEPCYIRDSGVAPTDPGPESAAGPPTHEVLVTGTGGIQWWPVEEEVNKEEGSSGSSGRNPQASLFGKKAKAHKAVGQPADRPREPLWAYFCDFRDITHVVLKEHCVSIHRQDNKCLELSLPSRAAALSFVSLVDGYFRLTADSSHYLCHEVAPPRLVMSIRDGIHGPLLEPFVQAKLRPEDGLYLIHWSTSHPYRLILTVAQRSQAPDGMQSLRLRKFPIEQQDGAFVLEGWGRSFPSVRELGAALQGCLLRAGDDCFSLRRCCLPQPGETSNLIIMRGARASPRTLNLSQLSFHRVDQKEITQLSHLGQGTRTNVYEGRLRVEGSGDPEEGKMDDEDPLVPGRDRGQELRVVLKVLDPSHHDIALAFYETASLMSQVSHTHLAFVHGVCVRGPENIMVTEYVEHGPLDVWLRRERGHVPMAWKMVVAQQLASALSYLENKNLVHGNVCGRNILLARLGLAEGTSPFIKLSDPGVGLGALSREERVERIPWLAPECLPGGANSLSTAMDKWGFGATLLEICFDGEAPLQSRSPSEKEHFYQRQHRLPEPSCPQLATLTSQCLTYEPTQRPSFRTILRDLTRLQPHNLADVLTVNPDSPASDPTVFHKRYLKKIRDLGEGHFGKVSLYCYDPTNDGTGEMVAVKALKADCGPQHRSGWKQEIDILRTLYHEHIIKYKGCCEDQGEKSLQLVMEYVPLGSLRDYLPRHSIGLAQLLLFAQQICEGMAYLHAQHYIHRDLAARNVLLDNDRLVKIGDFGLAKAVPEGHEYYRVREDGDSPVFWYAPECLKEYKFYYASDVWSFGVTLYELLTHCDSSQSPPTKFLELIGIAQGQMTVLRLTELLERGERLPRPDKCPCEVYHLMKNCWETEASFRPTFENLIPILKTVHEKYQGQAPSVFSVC
Sequence of Aurora kinase B (Homo sapiens) (Q96GD4 whole entry): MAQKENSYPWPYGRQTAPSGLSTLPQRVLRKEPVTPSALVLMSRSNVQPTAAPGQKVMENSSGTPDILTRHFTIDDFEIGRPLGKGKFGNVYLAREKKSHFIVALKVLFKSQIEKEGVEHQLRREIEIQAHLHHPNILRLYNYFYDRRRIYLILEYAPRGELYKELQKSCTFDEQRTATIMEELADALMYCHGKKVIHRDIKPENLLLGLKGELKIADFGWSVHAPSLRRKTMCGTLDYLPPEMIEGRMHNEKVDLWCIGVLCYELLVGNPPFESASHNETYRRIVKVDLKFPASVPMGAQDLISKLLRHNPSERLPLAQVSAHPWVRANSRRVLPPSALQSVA
Sequence of BDNF/NT-3 growth factors receptor (Homo sapiens) (Q16620 32-822 limits assumed): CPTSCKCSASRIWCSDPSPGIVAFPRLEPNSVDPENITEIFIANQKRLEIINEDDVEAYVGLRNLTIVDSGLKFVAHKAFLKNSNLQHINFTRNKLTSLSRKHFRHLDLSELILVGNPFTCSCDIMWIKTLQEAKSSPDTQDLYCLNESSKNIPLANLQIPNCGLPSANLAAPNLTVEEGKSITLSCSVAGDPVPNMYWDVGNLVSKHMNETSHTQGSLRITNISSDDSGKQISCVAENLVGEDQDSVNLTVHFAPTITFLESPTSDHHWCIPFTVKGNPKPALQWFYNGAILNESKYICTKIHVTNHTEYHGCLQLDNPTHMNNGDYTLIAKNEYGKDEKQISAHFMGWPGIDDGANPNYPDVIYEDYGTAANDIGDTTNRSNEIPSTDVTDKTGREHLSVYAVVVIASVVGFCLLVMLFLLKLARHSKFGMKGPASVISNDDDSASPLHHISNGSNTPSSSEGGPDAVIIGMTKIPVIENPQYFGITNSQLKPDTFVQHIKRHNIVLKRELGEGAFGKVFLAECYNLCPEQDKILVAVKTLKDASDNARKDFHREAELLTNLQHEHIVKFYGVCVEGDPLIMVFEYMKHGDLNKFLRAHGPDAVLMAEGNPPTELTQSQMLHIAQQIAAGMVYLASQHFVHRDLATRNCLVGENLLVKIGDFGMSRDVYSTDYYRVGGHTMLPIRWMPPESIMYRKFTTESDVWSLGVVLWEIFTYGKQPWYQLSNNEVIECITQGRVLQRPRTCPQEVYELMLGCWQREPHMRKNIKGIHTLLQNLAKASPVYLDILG

SMILES | inhibition [1] [%] | inhibition [2] [%] | inhibition [3] [%] | inhibition [4] [%] | inhibition [5] [%] | inhibition [6] [%] | inhibition [7] [%] | inhibition [8] [%] | inhibition [9] [%] | inhibition [10] [%] | inhibition [11] [%] | inhibition [12] [%] | inhibition [13] [%] | inhibition [14] [%] | inhibition [15] [%] | inhibition [16] [%] | inhibition [17] [%] | inhibition [18] [%] | inhibition [19] [%] | inhibition [20] [%]
Cc1ccc(NC(=O)c2ccnc(N3CCCC3)c2)cc1-c1ccc(C(=O)NCC2CC2)cc1 | 2.28 | 3.47 | 1.15 | 3.16 | 3.39 | -1.04 | 0.09 | -3.05 | 16.9 | 0.15 | 4.67 | 1.95 | 6.5 | -0.41 | 7.12 | 3.49 | 7.84 | 3.82 | 13.5 | 10
Cc1nnc(-c2ccc(C)c(-c3ccc(C(=O)Nc4cccc(C#N)c4)cc3)c2)o1 | -1.21 | 1.33 | 3.51 | -0.42 | 3.49 | 3.37 | 4.78 | -1.14 | 6.46 | 0.8 | 5.96 | 2.83 | 4.74 | 1.31 | -2.81 | 4.18 | 5.45 | -0.38 | 2.09 | 5.31
CCCN1CCC(Oc2cc(Nc3nc(Nc4cccc(F)c4C(N)=O)c4cc[nH]c4n3)c(OC)cc2Cl)CC1 | 5.14 | -1.93 | 3.41 | -1.48 | 5.25 | 2.84 | 3.46 | 0.33 | 33.7 | 0.38 | 5.9 | 3.16 | 6.47 | 2.93 | -1.8 | -0.06 | 7.28 | 1.26 | 9.17 | -0.01
N#Cc1c(NC(=O)c2cccc3ccccc23)sc2c1CCCC2 | 1.26 | 2.03 | 2.36 | 2.33 | 2.63 | 2.34 | 4.42 | -0.41 | 0.69 | 2.42 | 5.29 | 1.03 | 3.57 | 1.03 | 2.63 | 3.84 | 5.96 | 1.92 | 4.41 | 3.89
CCn1c(-c2nonc2N)nc2c(N3CCCC3)nccc21 | 0.75 | -0.07 | 0.49 | -0.45 | -0.34 | -0.75 | -2.21 | 2.25 | -1.76 | -1.86 | 2.53 | -1.12 | 5.43 | 0.17 | -2.42 | -0.24 | 2.42 | 1.22 | 4.2 | 0.97
COc1cccc(-n2ncc3c(N/N=C/c4cccc(F)c4)ncnc32)c1 | 3.57 | 2.75 | 6.27 | 2.97 | 7.58 | -0.86 | 1.52 | -0.2 | 10.5 | -2.23 | 16.9 | -1 | 7.83 | -2.12 | 1.75 | 3.91 | 11.8 | 1.55 | 4.59 | 7.45
NS(=O)(=O)c1ccc(N/N=C2\C(=O)Nc3ccc(C(=O)NCCc4c[nH]cn4)cc32)cc1 | 14.9 | 6.79 | 31.4 | 9.97 | 41.8 | 3.49 | 3.55 | -1.79 | 71.5 | 3.83 | 41.2 | 6 | 26.8 | 3.9 | 31.5 | 3.71 | 8.99 | 1.62 | 6.59 | 10.5
COc1cc(C=NNc2ncnc3c2cnn3-c2ccccc2)ccc1O | 14.3 | 5.2 | 33.1 | 5.23 | 34.6 | 3.66 | 5.94 | -0.09 | 10.5 | 23 | 94 | 11.5 | 56.8 | 9.9 | 88.3 | 5.58 | 26.1 | 4.63 | 19.3 | 28.1
COc1cc2ncn(-c3cc(OCc4ccccc4C(F)(F)F)c(C(N)=O)s3)c2cc1OC | 5.01 | 6.06 | 10.2 | 5.07 | 10.4 | -5.47 | 2.84 | -1.61 | 10.1 | 1.39 | 13.7 | 3.06 | 26.6 | 4.2 | 35.9 | 76 | 88.3 | 4.53 | 18.1 | 5.97
O=C1Nc2ccc(C(=O)c3ccco3)cc2C1=Cc1cc(Cl)c(O)c(Cl)c1 | 21 | 5.68 | 29.1 | 9.19 | 47.1 | 3.45 | 11.2 | -3.77 | 21.9 | 7.35 | 67.3 | 3.22 | 13.3 | 3.45 | 36.7 | 4.59 | 15.1 | 1.22 | 7.56 | 27.5
CS(=O)(=O)CCNCc1ccc(-c2ccc3ncnc(Nc4ccc(OCc5cccc(F)c5)c(C(F)(F)F)c4)c3c2)o1 | -0.52 | 2.14 | 2.72 | 2.59 | 3.16 | 3.11 | 3.02 | -4.14 | 7.39 | 4.12 | 2.73 | 2.77 | -1.87 | 0.77 | -1.89 | 3.11 | 7.45 | 1.28 | 2.47 | 3.22
CC(=O)Nc1cccc(C#Cc2cncnc2Nc2ccc(OCc3cccc(F)c3)c(Cl)c2)n1 | -2.48 | -1.79 | 0.05 | -0.41 | 4.04 | 0.96 | 0.46 | 4.58 | 10.8 | -0.41 | 2.65 | 3.23 | 1.96 | 3.46 | -5.73 | 4.04 | 14.4 | 2.81 | 2.04 | -0.3
CCn1c(-c2nonc2N)nc2cnc(Oc3cccc(NC(=O)c4ccc(OCCN5CCOCC5)cc4)c3)cc21 | -0.09 | 3.18 | 0.84 | 2.85 | 2.49 | 5.3 | 5.82 | -1.13 | 10.2 | 6.07 | 43 | 2.17 | 8.22 | 1.52 | 4.33 | 3.13 | 9.94 | 0.13 | -1.08 | 6.11
